# Reference: publication PMC9838217, “Structure of SALL4 zinc finger domain reveals link between AT-rich DNA binding and Okihiro syndrome”
# Positions count from the first letter of the chain named.
# Target: T1, SALL4 ZFC4 WT (HT-SELEX) (Mus musculus, UniProt Q8BX22 870-940)
# T1 sequence: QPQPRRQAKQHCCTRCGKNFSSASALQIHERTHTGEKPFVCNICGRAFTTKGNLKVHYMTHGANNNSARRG
# Assay: HT-SELEX; high values mean tight binding
# Conditions: protein: recombinant; vector His6-GST; dsDNA, one strand shown
# In short: (§1)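 Purified recombinant mouse SALL4 zinc finger cluster 4 (residues 870–940, 1 µg) was incubated with library DNA (1.5 µg first cycle, 200 ng later) in 100 µl buffer (10 mM Tris–HCl pH 7.5, 50 mM NaCl, poly(dI-dC), DTT) for 10 min at room temperature. Ni2+ bead-captured complexes were washed, PCR-amplified and reselected for up to 6 cycles, in triplicate, then MiSeq-sequenced and scanned for 6-mers. Binding signal is each canonical k-mer's read fraction as fold change versus the initial random library.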
row,Sequence,binding signal [fold-change vs cycle 0]
1,AATACG,1.06 ± 0.0521
2,CATCTC,0.879 ± 0.041
3,GCATAA,1.13 ± 0.0858
4,CAGATA,1.33 ± 0.0697
5,GAGAGA,0.898 ± 0.0151
6,CTCAAA,1.09 ± 0.0723
7,ATCCTG,0.879 ± 0.0324
8,ACTGAG,0.855 ± 0.0344

# Target: T2, SALL4 ZFC4 R900W (HT-SELEX) (Mus musculus, UniProt Q8BX22 870-940, R900W)
# T2 sequence: T1 sequence with R31W
# Assay: HT-SELEX; high values mean tight binding
# Conditions: protein: recombinant; vector His6-GST; dsDNA, one strand shown
# In short: as §1
row,Sequence,binding signal [fold-change vs cycle 0]
1,ACGAGC,0.322 ± 0.019
2,CCGCGA,0.102 ± 0.00288
3,CACGGG,0.253 ± 0.0129
4,AGGCGC,0.0722 ± 0.0162
5,CCGTGC,0.143 ± 0.00796
6,GAGGCA,0.367 ± 0.0203
7,ACCGAC,0.345 ± 0.0112
8,GGTATA,1.34 ± 0.0665
9,GCAGGC,0.124 ± 0.00995
10,CACGCC,0.137 ± 0.0218
11,CGACGA,0.288 ± 0.00345
12,CTCGCA,0.319 ± 0.0197
13,CTGCAC,0.345 ± 0.044
14,CGATGC,0.312 ± 0.0118
15,CGGGAC,0.202 ± 0.00689
16,CCGCAA,0.234 ± 0.0164

row,Sequence,binding signal [fold-change vs cycle 0]
1,ACGCGT,0.28 ± 0.0448
2,GTGGCA,0.276 ± 0.00829
3,CGGCAA,0.19 ± 0.00924
4,GCGTGA,0.325 ± 0.00871
5,GAGCCA,0.301 ± 0.00918
6,CTGCCA,0.304 ± 0.0171
7,ATGCCG,0.222 ± 0.0038
8,CGGACA,0.354 ± 0.00613
9,GCAGCC,0.112 ± 0.0161
10,GCGGGA,0.149 ± 0.0162
11,ACAGCC,0.328 ± 0.00712
12,GCCACA,0.251 ± 0.0128
13,ACGCTG,0.298 ± 0.0226
14,CCCGCC,0.0634 ± 0.0031
15,CCTGGC,0.162 ± 0.00687
16,ACTGCG,0.289 ± 0.0171
